In PubChem BioAssay AID1159580 (chemical genetic matrix, 2015):
In all, about 5,500 compounds went through this assay and about 2,000 (36%) were called active. Inconclusive results (about 18%) are left out. Cut-off read from the data, not from the text of the source: active = normalized growth mostly below about 0.91 (no sharp cut-off); inconclusive = no clear call, values can overlap the other calls; inactive = mostly above about 0.92. The list shows a part of the results.

Experiment: chemical genetic growth profiling, strain panel (AID 1159580);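 note: tested at 20 µM; growth read once vehicle control cultures reached saturation at 30 °C; 1 = growth at the plate median or of vehicle wells; lower values mean less growth of the strain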
Conditions: S. cerevisiae deletion strains, growth OD

Measured: normalized growth

FC(F)(F)COCC(F)(F)F
inactive: locus YAL021C, strain ccr4, hits give low values 1.02 | locus YAL026C, strain drs2, hits give low values 1.04 | locus YAL030W, strain snc1, hits give low values 0.993 | locus YBL061C, strain skt5, hits give low values 1.03 | locus YBR009C, strain hhf1, hits give low values 0.998 | locus YBR023C, strain chs3, hits give low values 1.03 | locus YBR171W, strain sec66, hits give low values 1.01 | locus YBR231C, strain swc5, hits give low values 1.02 | locus YBR279W, strain paf1, hits give low values 1.02 | locus YCL011C, strain gbp2, hits give low values 1.02 | locus YCL016C, strain dcc1, hits give low values 1.03 | locus YCL069W, strain vba3, hits give low values 1.03 | locus YCR088W, strain abp1, hits give low values 1.01 | locus YDL005C, strain med2, hits give low values 1.01 | locus YDL040C, strain nat1, hits give low values 1.02 | locus YDR001C, strain nth1, hits give low values 1.01 | locus YDR069C, strain doa4, hits give low values 1.02 | locus YDR137W, strain rgp1, hits give low values 1.03 | locus YDR159W, strain sac3, hits give low values 0.963 | locus YDR195W, strain ref2 0.996 | locus YDR297W, strain sur2, hits give low values 1.01 | locus YDR334W, strain swr1, hits give low values 1.01 | locus YDR335W, strain msn5, hits give low values 1.03 | locus YDR392W, strain spt3, hits give low values 0.971 | locus YEL003W, strain gim4, hits give low values 0.992 | locus YEL037C, strain rad23, hits give low values 1.01 | locus YEL061C, strain CIN8 (second series), hits give low values 1 | locus YER015W, strain faa2, hits give low values 1.02 | locus YER016W, strain bim1, hits give low values 1.03 | locus YER111C, strain swi4, hits give low values 1.01 | locus YER155C, strain BEM2 (second series), hits give low values 0.986 | locus YFR010W, strain ubp6, hits give low values 0.999 | locus YGL167C, strain pmr1, hits give low values 1.02 | locus YGL173C, strain kem1, hits give low values 1 | locus YGL227W, strain vid30, hits give low values 1.02 | locus YGL240W, strain doc1, hits give low values 0.996 | locus YGL253W, strain hxk2, hits give low values 1.03 | locus YHR013C, strain ard1, hits give low values 1.02 | locus YHR027C, strain rpn1, hits give low values 1.02 | locus YHR030C, strain SLT2, hits give low values 0.998 | locus YHR079C, strain IRE1, hits give low values 0.96 | locus YHR142W, strain chs7, hits give low values 1.03 | locus YJL092W, strain hpr5, hits give low values 1.02 | locus YJL095W, strain BCK1 (second series), hits give low values 1.03 | locus YJL095W, strain BCK1, hits give low values 1 | locus YJL115W, strain asf1, hits give low values 1.02 | locus YJL129C, strain trk1, hits give low values 1.04 | locus YJL154C, strain vps35, hits give low values 1.04 | locus YJL164C, strain tpk1, hits give low values 1.02 | locus YJL166W, strain qcr8, hits give low values 0.986 | locus YJL187C, strain SWE1, hits give low values 1.02 | locus YJR066W, strain TOR1, hits give low values 0.938 | locus YKL160W, strain elf1, hits give low values 1.01 | locus YKR026C, strain gcn3, hits give low values 1.01 | locus YKR091W, strain srl3, hits give low values 1.01 | locus YLL001W, strain dnm1, hits give low values 0.988 | locus YLL026W, hits give low values 1 | locus YLL041C, strain sdh2, hits give low values 1.02 | locus YLR027C, strain aat2, hits give low values 1.02 | locus YLR113W, strain HOG1, hits give low values 0.999 | locus YLR221C, strain rsa3, hits give low values 0.996 | locus YLR258W, strain gsy2, hits give low values 1.04 | locus YLR262C, strain YPT6 (second series), hits give low values 0.992 | locus YLR320W, strain mms22, hits give low values 0.968 | locus YLR342W, strain FKS1, hits give low values 1.03 | locus YLR357W, strain rsc2, hits give low values 1.01 | locus YLR370C, strain arc18, hits give low values 1.03 | locus YLR384C, strain iki3, hits give low values 1.02 | locus YML120C, strain ndi1, hits give low values 1 | locus YMR058W, strain fet3, hits give low values 1.04 | locus YMR125W, strain sto1, hits give low values 1.04 | locus YMR129W, hits give low values 1 | locus YMR205C, strain PFK2, hits give low values 1 | locus YMR231W, strain pep5, hits give low values 1.01 | locus YNL071W, strain lat1, hits give low values 1.03 | locus YNL183C, strain NPR1, hits give low values 0.948 | locus YNL209W, strain ssb2, hits give low values 1.03 | locus YNL248C, strain rpa49, hits give low values 1.04 | locus YNL322C, strain KRE1 (second series), hits give low values 1.02 | locus YNR049C, strain mso1, hits give low values 1.01 | locus YOR001W, strain rrp6, hits give low values 0.986 | locus YOR070C, strain gyp1, hits give low values 1.01 | locus YOR080W, strain dia2, hits give low values 1.01 | locus YOR083W, strain WHI5, hits give low values 0.981 | locus YOR106W, strain vam3, hits give low values 1.04 | locus YOR231W, strain MKK1, hits give low values 0.993 | locus YOR265W, strain rbl2, hits give low values 1.01 | locus YOR270C, strain vph1, hits give low values 1.07 | locus YOR290C, strain snf2, hits give low values 1.03 | locus YPL051W, strain arl3, hits give low values 1.03 | locus YPL078C, strain atp4, hits give low values 1.03 | locus YPL106C, strain sse1, hits give low values 0.983 | locus YPL240C, strain hsp82, hits give low values 1 | locus YPL256C, strain CLN2, hits give low values 0.948
